Screens (PubChem)
KCC2 mod: modulators of human KCC2 chloride dependent transport; Q9H2X9; KCC2 cells, thallium flux FluoZin-2 fluorescence; B-score of Tl+ flux slope (higher = more flux/activation; lower = inhibition) at 10 µM; 2.2% of 190,000 active; AID 1456;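 active = thallium flux slope and its plate-corrected score both differing from the plate sample mean at a set confidence after two filtering rounds, in either direction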;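 also: slope of fluorescence scaled to starting intensity during 10 to 20 s after thallium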
L major viab: inhibitors of Leishmania major promastigote growth; Leishmania major promastigotes, resazurin fluorescence viability; inhibition, % at 10 µM; 9% of 200,000 active; in the data active = inhibition above about 50%;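 also: promastigotes grown with compound for 44 hours at 28 °C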
ROMK primary: human ROMK K+ channel modulation, primary screen. 2% of 130,000 active. Tet-inducible ROMK, thallium flux fluorescence; actives lie on both sides. P48048. B-score at 10 µM;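 active = signal ratio slope over the read window, or its plate-corrected B-score, at least 3 SD from the plate mean, either direction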;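 also: B-score of the F/F0 ratio slope over 7 to 12 s after thallium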
Target sequence (P48048 whole entry, looked up): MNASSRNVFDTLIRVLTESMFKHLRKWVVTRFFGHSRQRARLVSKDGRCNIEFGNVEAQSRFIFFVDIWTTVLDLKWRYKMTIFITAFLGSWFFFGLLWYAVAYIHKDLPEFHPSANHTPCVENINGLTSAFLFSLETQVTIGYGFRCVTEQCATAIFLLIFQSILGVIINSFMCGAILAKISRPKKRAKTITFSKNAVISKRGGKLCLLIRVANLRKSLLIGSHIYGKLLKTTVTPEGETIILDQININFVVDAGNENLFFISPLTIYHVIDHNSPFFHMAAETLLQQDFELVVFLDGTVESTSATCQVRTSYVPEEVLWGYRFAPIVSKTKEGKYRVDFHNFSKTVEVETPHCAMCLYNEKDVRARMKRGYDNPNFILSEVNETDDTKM
Insulin prom up: MIN6 insulin promoter up-regulation; MIN6 insulin promoter-GFP reporter, high-content imaging; stronger effect = higher value; 0.3% of 190,000 active; z-score at 5 µM;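 active = z-score above 3 at 5 µM with at least 500 cells counted in the well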
Insulin prom inh: TRM-6 insulin promoter activity inhibition; TRM-6 cells (human fetal islet line), insulin promoter-eGFP reporter, imaging; reporter expression induced with tamoxifen; inhibition, % at 2 µM; 0.9% of 130,000 active; AID 1273;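 active = inhibition above the mean plus 3 SD, with well images judged a real hit on visual review, cut at about 60% in these data, passing the limit was not always enough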
WT yeast gro inh: growth inhibition of WT yeast, mitochondrial fusion screen; mitochondrial fusion phenotypic screen, WT strain; inhibition, % at 10 µM; 2.1% of 190,000 active; in the data active = inhibition above about 58%; tested in S. cerevisiae
Active calls of the source: *. Only some compounds are listed: those with a hit (about 12% of all), similar ones and a draw of the others.

For N#C/C(=C\c1c(N2CCCCC2)nc2ccccn2c1=O)C(=O)NC1CCS(=O)(=O)C1 (stereo not given) the results were KCC2 mod -0.033, L major viab 56*, ROMK primary 0.38, Insulin prom up 0.25, Insulin prom inh 28 and WT yeast gro inh -16.
`O=C(c1ccc(F)cc1)N1CCCC(c2ccccc2)C1` (stereo not given) gave KCC2 mod -0.77, L major viab -8, ROMK primary -0.42, Insulin prom up -0.77, Insulin prom inh -39 and WT yeast gro inh -8.
Screening Cc1cccc2cc3c(N)c(C(=O)Nc4ccc(N5CCOCC5)cc4)sc3nc12 returned L major viab 18, Insulin prom up -0.2, Insulin prom inh -27 and WT yeast gro inh 2.
For CC/C(=N/NC(=O)c1ccc(Br)cc1)c1ccc(OCCN2CCOCC2)cc1 the results were KCC2 mod -0.29, L major viab -5, Insulin prom up -0.07, Insulin prom inh 56 and WT yeast gro inh 2.
Cc1ccc(S(=O)(=O)CCC(=O)NCc2ccccc2)cc1 was read as KCC2 mod 0.52, L major viab 57*, ROMK primary 0.18, Insulin prom up 0.53, Insulin prom inh -11 and WT yeast gro inh 4.
`O=C(Nc1ccccc1N1CCOCC1)c1cccc(NS(=O)(=O)c2ccc(F)c(F)c2)c1` gave KCC2 mod 0.18, L major viab 70*, ROMK primary -0.45, Insulin prom up -0.61 and WT yeast gro inh 14.
Screening COc1ccc(-c2noc(CCC(=O)N3CCC(C)CC3)n2)cc1 returned KCC2 mod 0.6, L major viab -4, Insulin prom up 1.2, Insulin prom inh -113 and WT yeast gro inh -9.
For COc1cc(C(C(=O)NC(C)(C)C)N(Cc2ccccc2)C(=O)c2cnccn2)cc(OC)c1OC (stereo not given) the results were KCC2 mod 0.64, L major viab -3, ROMK primary -1 and WT yeast gro inh -1.
`O=C(/C=C/c1cn(-c2ccccc2)nc1-c1cccnc1)c1ccco1` gave KCC2 mod -0.85, L major viab 100*, ROMK primary 2.6, Insulin prom up -1.7 and WT yeast gro inh 20.
For Cc1cc(N2CCCCC2)nc(N2CCOCC2)n1 the results were L major viab 1, ROMK primary -0.95, Insulin prom up -0.48, Insulin prom inh -54 and WT yeast gro inh -16.
Screening CC(=O)c1cc(C#N)c(N2CCCC2)nc1C returned KCC2 mod 1.1, L major viab 100*, ROMK primary 0.077, Insulin prom up 0.2 and WT yeast gro inh -2.
O=C(/C=C/c1ccc(O)cc1)c1ccc(O)cc1O was read as KCC2 mod -0.6, L major viab 85*, ROMK primary -1.6, Insulin prom up -0.21, Insulin prom inh -57 and WT yeast gro inh -5.
For CCOC(=O)c1sc(-c2ccccc2)cc1NC(=O)Nc1ccc([N+](=O)[O-])cc1 the results were KCC2 mod 1.4, L major viab 85*, ROMK primary 0.16, Insulin prom up -0.73, Insulin prom inh 14 and WT yeast gro inh 0.
COc1ccc(NS(=O)(=O)c2ccc3c(c2)Cc2ccccc2-3)cn1 was read as KCC2 mod -0.94, L major viab -7, ROMK primary -1.1, Insulin prom up 0.07, Insulin prom inh 38 and WT yeast gro inh 60*.
`Cc1cc(C)c2nc(C(F)(F)F)nc(N3CC(C)OC(C)C3)c2c1` (stereo not given) gave KCC2 mod 0.014, L major viab 10, ROMK primary -0.19, Insulin prom up -1.1, Insulin prom inh -15 and WT yeast gro inh 77*.
For Cc1sc2nc(C3CC3)nc(SCC(=O)N3CCc4ccccc4C3)c2c1C the results were KCC2 mod -0.57, L major viab -3, Insulin prom up 0.11 and WT yeast gro inh 53.
CC(=O)c1nn(-c2ccc(Br)cc2)cc1C(=O)c1ccco1 was read as L major viab 2, ROMK primary 0.14, Insulin prom inh -19 and WT yeast gro inh -15.
`CCN(C(=O)COC(=O)/C=C/c1ccccc1)C1CCCCC1` gave KCC2 mod -2.1, L major viab -9, ROMK primary -0.44, Insulin prom up -0.12, Insulin prom inh 8 and WT yeast gro inh 22.
For Cc1cc(C)cc(NC(=S)N(Cc2ccc(Br)cc2)Cc2ccc(C(=O)O)cc2)c1 the results were KCC2 mod -1.3, L major viab 3, ROMK primary 0.47, Insulin prom up -0.87 and WT yeast gro inh 79*.
Cc1ccc(Oc2cc(NC(=O)CCCn3nc([N+](=O)[O-])cc3C)cc([N+](=O)[O-])c2)cc1 was read as KCC2 mod -0.26, L major viab 95*, Insulin prom up -0.45, Insulin prom inh -36 and WT yeast gro inh 37.
`CN1CCN(C=NC2=NN(c3cccc(C(F)(F)F)c3)CC2)CC1` gave KCC2 mod 0.76, L major viab 11, Insulin prom up 0.35 and WT yeast gro inh 32.
Screening CC(Nc1ccccc1)c1cc(Cl)ccc1O (stereo not given) returned KCC2 mod -0.34, L major viab 96*, ROMK primary -0.58, Insulin prom inh -93 and WT yeast gro inh -4.
`COC(=O)c1cc2c(ccn2-c2ccc(F)cc2)n1Cc1cccc(OC)c1` gave KCC2 mod -0.29, L major viab 98*, ROMK primary -0.68, Insulin prom up -0.12, Insulin prom inh -11 and WT yeast gro inh -22.
S=C(NCCc1ccc(Cl)cc1)NC1CCCC1 was read as KCC2 mod -1.7, L major viab 18, ROMK primary -1.4, Insulin prom up 0.05, Insulin prom inh 6 and WT yeast gro inh 65*.
For CC(=O)Nc1ccc(OCC(=O)NCCc2ccc(Cl)cc2)cc1 the results were KCC2 mod -0.1, L major viab -1, Insulin prom up -1.5 and WT yeast gro inh -14.
Cc1cc(C(C)(C)C)cc(S(=O)(=O)Nc2ccc(O)c(C(=O)O)c2)c1C was read as L major viab -6, ROMK primary 0.48, Insulin prom up 1.7, Insulin prom inh -39 and WT yeast gro inh 0.
`COC(=O)CNC(=O)CCCCC(=O)NCC(=O)OC` gave KCC2 mod 0.73, L major viab 0, Insulin prom up -0.47, Insulin prom inh 18 and WT yeast gro inh -11.
O=S(=O)(Nc1ccc2c(c1)OCCO2)c1ccc2oc3ccccc3c2c1 was read as KCC2 mod -1.8, L major viab -1, Insulin prom inh -347 and WT yeast gro inh 3.
